Source: the supplement of paper PMC6555819

Assays:
Assay in all cases: PBM binding z-score (relative to random genomic background probes); higher = stronger binding; sequences stand for … in GC…GCGATTGACAGCGTAGAATGAAGG
[1] = test system: FXR:RXRa (NR concentration 270 nM, RXRa partner concentration 90 nM)
Procedure, shortened: (§1)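 Antibodies against each partner of ligand-free nuclear receptor dimers (one per run) detected binding on custom Agilent 4×180K protein-binding microarrays after 1 h incubation. The double-stranded probes had 34-nt variable regions carrying direct-repeat seeds, single-nucleotide variants, half-site ablations and random human genomic background sequences. Binding z-scores, from regression-normalized fluorescence, use the random background probes as reference.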

[2] = test system: LXRa:RXRa (NR concentration 270 nM, RXRa partner concentration 90 nM)
Procedure, shortened: as §1

[3] = test system: LXRa homodimer (NR concentration 270 nM)
Procedure, shortened: as §1

[4] = test system: LXRb:RXRa (NR concentration 270 nM, RXRa partner concentration 90 nM)
Procedure, shortened: as §1

[5] = test system: LXRb homodimer (NR concentration 270 nM)
Procedure, shortened: as §1

[6] = test system: PPARa:RXRa (NR concentration 270 nM, RXRa partner concentration 90 nM)
Procedure, shortened: as §1

[7] = test system: PPARg:RXRa (NR concentration 180 nM, RXRa partner concentration 90 nM)
Procedure, shortened: as §1

[8] = test system: PPARg:RXRa 270nM:90nM, anti-RXR (NR concentration 270 nM, RXRa partner concentration 90 nM)
Procedure, shortened: as §1

[9] = test system: PPARg:RXRa 30nM:10nM, anti-RXR (NR concentration 30 nM, RXRa partner concentration 10 nM)
Procedure, shortened: as §1

[10] = test system: PPARg:RXRa 90nM:30nM, anti-RXR (NR concentration 90 nM, RXRa partner concentration 30 nM)
Procedure, shortened: as §1

Row | Sequence | PBM binding z-score [1] | PBM binding z-score [2] | PBM binding z-score [3] | PBM binding z-score [4] | PBM binding z-score [5] | PBM binding z-score [6] | PBM binding z-score [7] | PBM binding z-score [8] | PBM binding z-score [9] | PBM binding z-score [10]
1 | GCATATAGGTCATACAAGGTGAAAGTCCGATTGT | 6.4 | 5.8 | 2.37 | 4.27 | 0.913 | 5.75 | 7.36 | 6.55 | 4.09 | 6.05
2 | CGAACGAGGGAATGAGTTGATAGCAAATGCCGAT | -0.82 | -0.749 | -0.474 | -1.01 | -0.729 | -1.17 | 0.578 | -0.457 | -0.284 | -0.51
3 | TGTCAAAGTTCAAGGGTAACGTAAGTATCCACAC | 6.24 | 6.1 | 3.43 | 3.73 | 0.957 | 5.25 | 8.36 | 7.5 | 5.26 | 7.05
4 | CATGCTAGGTCATGGTCAGCTAATCTACAGTATG | 3.66 | 3.18 | 0.549 | 1.79 | -0.0133 | 3.24 | 2.36 | 2.83 | 1 | 2.3
5 | CCTTACGGGTCAAGGTTATAGGACGGGTGGTACG | 5.27 | 3.82 | 0.302 | 3.28 | 0.221 | 5.05 | 4.55 | 4.69 | 2.05 | 3.36
6 | CTCGAAAGGTCGATTGAGGTGAGTATACGGATAA | 4.35 | 3.38 | -0.0633 | 2.93 | 0.38 | 4.12 | 1.66 | 2.47 | 0.642 | 1.43
7 | TCATATAGGTCAACAGGTGAAAGTCCGTAAGTTA | 6.45 | 5.39 | 1.85 | 4.2 | 1.2 | 5.91 | 8.36 | 7.51 | 5.85 | 7.17
8 | TCATATAGGTAATACACGTGAAAGTCGGCATCTA | 1.26 | 0.929 | 0.413 | 1.06 | 0.455 | 1.13 | 1.1 | 2.03 | 3.93 | 2.92
9 | CTCGAAAGGTCGGGTGAGGTGAGTATACGGATAA | 3 | 2.3 | 0.0705 | 2.18 | 0.195 | 3.49 | 1.32 | 1.78 | 0.448 | 1.04
10 | CTCGAAAGGTCGTACTCAGGTGAGTATACCAAAC | 5.55 | 4 | 0.513 | 3.59 | 0.9 | 4.59 | 2.86 | 3.85 | 1.33 | 2.46
11 | ACTATTAGTTGAGATGAGGGCAACCGATAGGTTG | 1.23 | 0.291 | 0.338 | 0.212 | 0.0544 | 0.427 | 0.607 | 0.07 | 0.15 | 0.083
12 | ACTAGCAGGCCAATGGTCACTCAAGATTAGTCCG | -0.525 | -0.42 | -0.46 | -0.417 | -0.678 | 0.789 | 2.17 | 3.26 | 0.959 | 2.79
13 | ACTGGGAGGACAAAGGTCAGAGCTACGCCAGTGA | 4.45 | 4.69 | 2.01 | 4 | 1.04 | 5.24 | 8.13 | 7.23 | 5.7 | 7.48
14 | CAAACTAGGTCACAGAGGTGAAAGTCCGTGCGTA | 5.7 | 4.38 | 0.932 | 3.33 | 0.56 | 5.82 | 9.16 | 7.57 | 5.73 | 7.6
15 | TCTTGTAGATCAGCAGGTTAAGAAAGCTGGCCAA | -0.00874 | 0.161 | -0.357 | 0.167 | -0.4 | 0.684 | -0.446 | 1.3 | 2.21 | 1.66
16 | ACTAGCAGGCCAAGTTTTGGTCACTCAAACAAAG | -0.294 | -0.403 | -0.274 | -0.34 | -0.558 | -0.0813 | -0.156 | -0.261 | -0.692 | -0.457
17 | TCTACTAGGTCAACGATGGTCAGCTAATCTGCTA | 3.61 | 3.2 | 0.626 | 2.29 | 0.75 | 4.36 | 6.19 | 6.03 | 4.97 | 5.88
18 | CCTATTAGTTGACCATAAGGGCAACCTAAGCTCG | 1.15 | 0.43 | 0.487 | 0.701 | 0.685 | 0.846 | 0.521 | 0.842 | 0.125 | 0.491
19 | ATCTCTATGTAAGACTCAGTTCAGTGAAGAACGC | -0.0618 | 0.138 | 0.304 | -0.0643 | 0.391 | -0.231 | 0.076 | -0.0831 | -0.162 | -0.281
20 | CTACCAAGGTGAACGAGGTCGTTGATTACTATTC | 1.79 | 1.81 | 0.142 | 2.09 | -0.207 | 2.82 | 1.45 | 1.48 | 0.4 | 0.896
21 | CATACTGGGCCACGAAAGGTCATTGATTCAGTGA | 3.98 | 5.28 | 5.21 | 4.44 | 0.817 | 4.52 | 4.46 | 4.67 | 1.9 | 3.84
22 | ATCTCAAGGTAAAAGTTCAGTGAATCCCGAGGAT | 1.18 | 1.66 | 1.12 | 0.879 | 0.539 | 3.08 | 3.54 | 4.49 | 2.83 | 4.24
23 | TCTAGTTGGTCCCGGAGGTCACACACGACGGGTA | 2.88 | 2.9 | 2.37 | 3.18 | 0.951 | 3.55 | 1.68 | 2.9 | 3.06 | 3.11
24 | CCGACTGGGGCAAAGGTTACCATTCTCAGTACGA | 1.49 | 1.29 | -0.141 | 2.02 | -0.949 | 5.42 | 11.2 | 9.61 | 8.44 | 11.7
